From PubChem BioAssay AID1745848 (National Center for Advancing Translational Sciences (NCATS), 2022)
Screen size: about 2,100 compounds; about 940 (45%) were called active. Not shown: some 48% with an inconclusive outcome. So high a share suggests a set chosen from earlier hits. Some of the results follow. A number with no mark means an inactive call. The call rests on the fitted dose curve; in most records, active means well fitted inhibition curve with a large enough effect; inconclusive means small, poorly fitted or top-dose-only effect; inactive means no such curve, though single readings can be large or run the other way.
Potency means the concentration at half of the fitted maximal effect.

Assay: Confirmatory qHTS for Inhibitors of ATXN expression; further: nearly all actives have a fitted effect of over 65% in size;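 on activity change, negative = inhibition: 0% = DMSO vehicle wells and -100% = medium-only wells without cells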
Details: ATXN2-luciferase reporter cells, luminescence, 24 h; series mostly up to 11.5 µM; activity change, negative = inhibition: at the top concentration
Method in brief: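 Cells carrying ATXN2-luciferase reporter exposed 24 h at 37 C to compound. Viability then read by CellTiter-Fluor (25 uM GF-AFC, 30 min), followed by SteadyGlo luminescence; medium-only wells set 100% inhibition.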
In the case of `CC1(C(=O)NCc2ccco2)CCN1C(=O)C1(c2ccccc2)CC1` (configuration not stated), the “activity change, negative = inhibition” value was 2.15%.
For `Cn1c(/C=C/c2ccc(Cl)cc2)c([N+](=O)[O-])c(=O)n(C)c1=O`, the Potency was 22.4 µM (active).
With `CCCC(=O)NC(c1ccccc1)c1ccc2cccnc2c1O` (configuration not stated) the Potency was 2.82 µM (active).
With `Cc1ccc(C(C)C)c(OCc2ccc(C(=O)N/N=C/c3ccc(O)c(O)c3)cc2)c1` the Potency was 2.51 µM (active).
With `CCOC(=O)c1ccc(NC(=O)C2CCCN(S(=O)(=O)c3ccc(F)cc3)C2)cc1` (configuration not stated) the Potency was 28.2 µM (active).
With `O=C(N/N=C/c1ccc([N+](=O)[O-])s1)c1ccccc1Br` the Potency was 14.1 µM (active).
With `O=C(CCc1ccccc1)N/N=C/c1cc(Br)ccc1O` the Potency was 1.12 µM (active).
For `Cc1ccc(-c2cc(C(=O)NCCCN3CCOCC3)no2)cc1`, the Potency was 7.94 µM (active).
For `CCOCCn1ccc2c(OCC(=O)Nc3ccc(OC)c(OC)c3)cccc2c1=O`, the “activity change, negative = inhibition” value was -16.3%.
For `CCCc1cc(=O)[nH]c(-n2[nH]c3c(c2=O)CCCC3)n1`, the Potency was 15.8 µM (active).
In the case of `O=C(NNC(=O)C(c1ccccc1)c1ccccc1)c1ccccn1`, the Potency was 3.16 µM (active).
For `COc1cccc(-c2nc(N3CCN(C)CC3)c3ccccc3n2)c1O`, the Potency was 3.16 µM (active).
With `CN(Cc1cnc2nc(N)nc(N)c2n1)c1ccc(C(=O)NC(CCC(=O)O)C(=O)O)c2ccccc12` (configuration not stated) the Potency was 0.1 µM (active).
In the case of `COc1cc(OC)cc(-c2cc3nc(C)c(CCC(=O)NCc4ccccc4)c(C)n3n2)c1`, the Potency was 4.47 µM (active).
With `O=C(N/N=C(\Cc1ncc[nH]1)c1ccccc1)c1ccncc1` the Potency was 10 µM (active).
In the case of `O=C(CNc1ccc(F)cc1)N/N=C/c1c(O)ccc2ccccc12`, the Potency was 3.16 µM (active).
With `COc1ccc([C@@]2(C(C)C)ON(c3ccccc3C(F)(F)F)C2=O)cc1` the “activity change, negative = inhibition” value was -15.7%.
For `CC(SC(C)C(=O)NN=Cc1cccc(Cl)c1)C(=O)NN=Cc1cccc(Cl)c1` (configuration not stated), the “activity change, negative = inhibition” value was -31.9%.
With `Cc1cc(C)cc(NC(=O)CCc2nc3sc4c(c3c(=O)[nH]2)CCCC4)c1` the Potency was 0.708 µM (active).
In the case of `CCn1c2ccccc2c2cc(/C=N/n3cnnc3)ccc21`, the Potency was 1.58 µM (active).
In the case of `CC(C)(C)c1ccc(Oc2ccc(N)cn2)cc1`, the Potency was 3.16 µM (active).
In the case of `COc1ccc(N=Cc2cc3c(cc2O)OC(N)=C(C#N)C3c2ccccc2)cc1` (configuration not stated), the “activity change, negative = inhibition” value was -25.5%.
With `O=C(Cn1cnc([N+](=O)[O-])c1)Nc1cc(Oc2ccc(Cl)cc2Cl)cc([N+](=O)[O-])c1` the Potency was 2.82 µM (active).
With `Cc1ccc(C(=O)NC(C)CCc2ccccc2)cc1S(=O)(=O)N1CCOCC1` (configuration not stated) the Potency was 15.8 µM (active).
In the case of `COc1cccc(NC(=S)/C(=C(\[O-])c2cc(C)n(-c3ccccc3F)c2C)[n+]2ccc(N(C)C)cc2)c1`, the Potency was 15.8 µM (active).
With `COc1cc(OC)c2cc(C(=O)N/N=C/c3cccc(OC)c3O)[nH]c2c1` the Potency was 3.55 µM (active).
With `O=C(O)CCn1cc(/C=C/C(=O)c2ccc(Cl)cc2)c(-c2ccc(Br)cc2)n1` the Potency was 25.1 µM (active).
In the case of `O=C(N/N=C/c1cc(Cl)ccc1O)c1ccncc1`, the Potency was 3.16 µM (active).
With `CC(=O)c1ccc(NC(=O)COC(=O)c2c3c(nc4ccccc24)/C(=C\c2cccs2)CCC3)cc1` the Potency was 20 µM (active).
For `CSc1cccc(NC(=O)c2ccc(CN3CCc4ccccc4C3)cc2)c1`, the Potency was 4.47 µM (active).
With `CC1(C)COCN1S(=O)(=O)c1ccc(C(=O)Nc2nnc(-c3ccc(Cl)s3)o2)cc1` the Potency was 1.12 µM (active).
For `O=C(CCC(=O)Nc1cc(C(F)(F)F)ccc1Cl)N/N=C\c1cc([N+](=O)[O-])ccc1O`, the Potency was 3.16 µM (active).
In the case of `O=C(Nc1nc(-c2ccccn2)cs1)c1ccc(F)c(S(=O)(=O)N2CCOCC2)c1`, the Potency was 1.78 µM (active).
For `CCOC(=O)c1c(NC(=O)COC(=O)CNC(=O)c2ccco2)sc(C)c1C`, the Potency was 2.51 µM (active).
In the case of `COc1ccccc1-c1cc2nc(-c3ccccc3)cc(N3CCN(C(=O)c4ccco4)CC3)n2n1`, the Potency was 12.6 µM (active).
In the case of `CCn1c2ccccc2c2cc(/C=N/NC(=O)c3ccc(O)cc3)ccc21`, the Potency was 2.24 µM (active).
With `O=C(Nc1ccc(Cl)cc1)Nc1ccc(N2CCCC2)c(S(=O)(=O)Nc2ccccc2Cl)c1` the Potency was 3.55 µM (active).
In the case of `Cc1cc(NC(=O)CSc2nc3c(sc4ccccc43)c(=O)n2CCCN2CCOCC2)n[nH]1`, the Potency was 1.58 µM (active).
In the case of `Cn1c(=O)c2c(nc(SCCN3CCOCC3)n2Cc2cccc3ccccc23)n(C)c1=O`, the “activity change, negative = inhibition” value was -12.7%.
In the case of `Cc1nc2c(OCc3cc(Cl)cc(Cl)c3)cccn2c1N(C)C(=O)CCC1CCCC1`, the Potency was 22.4 µM (active).
In the case of `CC1Cc2cc(-c3csc(NC(=O)Cc4cccs4)n3)ccc2N1S(C)(=O)=O` (configuration not stated), the Potency was 3.98 µM (active).
In the case of `COc1ccc(C2CC(c3cccc(Cl)c3)=NN2c2ccc(S(N)(=O)=O)cc2)cc1` (configuration not stated), the Potency was 25.1 µM (active).
In the case of `c1ccc(-c2cccc(-c3ccccn3)n2)nc1`, the Potency was 0.112 µM (active).
In the case of `CC(Nc1ccccc1CO)C(=O)Nc1cccc(Cl)c1Cl` (configuration not stated), the Potency was 2.24 µM (active).
With `CCN(CC)c1ccc(/C=N/NC(=O)Cc2cccs2)c(O)c1` the Potency was 2.82 µM (active).
For `CCc1nc2ccc(C(=O)Nc3cc(-c4ccccc4)ccc3OC)cn2c1N(CC)CC(=O)N(C)C`, the Potency was 28.2 µM (active).
With `CCOc1ccc(S(=O)(=O)NCCC(=O)N2CC=C(c3ccccc3)CC2)cc1` the Potency was 12.6 µM (active).
For `CC(C)(C)c1cc(C(=O)N/N=C/c2ccc([N+](=O)[O-])s2)n[nH]1`, the Potency was 5.01 µM (active).
In the case of `CN(c1ccccc1)S(=O)(=O)c1ccc(C(=O)Nc2nnc(-c3ccc(F)cc3)o2)cc1`, the Potency was 15.8 µM (active).
With `C=CS(=O)(=O)c1c2cc(OC)ccc2nc2ccc(OC)cc12` the Potency was 28.2 µM (active).
In the case of `Cc1cccn2c(=O)c3cc(C(=O)NCCN4CCOCC4)c(=N)n(Cc4ccc(F)cc4)c3nc12`, the Potency was 7.08 µM (active).
For `Nc1ccc2c(c1)OC1(CCCC1)O2`, the Potency was 0.316 µM (active).
For `CC(=O)NC(c1ccccc1)c1cc(Cl)c2cccnc2c1O` (configuration not stated), the Potency was 2.82 µM (active).
For `Nc1cccc2nc3ccccc3cc12`, the Potency was 7.94 µM (active).
With `Cc1occc1C(=O)N/N=C/c1c(O)ccc2ccccc12` the Potency was 1.78 µM (active).
With `O=C(NCC(=O)N1CC(O)CC1C(=O)N1CCCC1C(=O)OCc1ccccc1)OCc1ccccc1` (configuration not stated) the Potency was 3.16 µM (active).
With `O=C1C=C(Nc2ccccc2O)c2ccccc2C1=O` the Potency was 12.6 µM (active).
